20 compounds from PubChem BioAssay (Tox21) can be followed below.

The nature of assay [1]: A CellTox Green Cytotoxicity Assay to monitor cytotoxicity in HEK293 cells - 40 hour (AID 1224871). Further: nearly all actives have a fitted effect of over 45% in size. Summed up: (§1)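 Tox21 screen in HEK293: membrane-impermeant cyanine dye fluoresces on binding dead-cell DNA; compound pinned 5 h post-seeding, plates held at 37 C, signal read repeatedly through 40 h.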
Assay [2] is described as follows: qHTS RealTime-Glo MT Cell Viability Assay in HEK293 cells - 16 hour (AID 1224872). Further: nearly all actives have a fitted effect of over 50% in size. The procedure, abridged:
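Reads taken at 0, 8, 16, 24, 32 and 40 h from the same wells. HEK293 cells (600/well) carried RealTime-Glo reagents from seeding, with compound added after a 5 h settle at 37 C.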
(qHTS replaces the single test concentration by a dilution series.)

Assay [3] can be described thus: qHTS RealTime-Glo MT Cell Viability Assay in HepG2 cells - 8 hour (AID 1224873). Further: nearly all actives have a fitted effect of over 55% in size. Summed up: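 HepG2 cells (600/well) mixed with RealTime-Glo MT reagent, settled 5 h at 37 C/5% CO2 before compound addition. Nonlytic NanoLuc luminescence from viable-cell prosubstrate reduction read repeatedly during 40 h treatment at 37 C.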
The nature of assay [4]: A CellTox Green Cytotoxicity Assay to monitor cytotoxicity in HepG2 cells - 16 hour (AID 1224876). Further: nearly all actives have a fitted effect of over 45% in size. Summed up: (§2)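 Measurements at 0, 8, 16, 24, 32 and 40 h of treatment captured CellTox Green fluorescence in HepG2 cells that had been co-plated with reagent and preincubated 5 h at 37 C/5% CO2.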
The nature of assay [5]: qHTS RealTime-Glo MT Cell Viability Assay in HepG2 cells - 32 hour (AID 1224877). Further: nearly all actives have a fitted effect of over 55% in size. The procedure, abridged:
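HepG2 suspension premixed with RealTime-Glo reagents is plated at 600 cells per well and left 5 h at 37 C/5% CO2. Compounds in DMSO then go in, and bioluminescence reflecting viable cell number is recorded over 40 h.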

Assay [6] can be described thus: A CellTox Green Cytotoxicity Assay to monitor cytotoxicity in HepG2 cells - 24 hour (AID 1224878). Further: nearly all actives have a fitted effect of over 45% in size. The procedure, abridged: as §2
A short description of assay [7]: A CellTox Green Cytotoxicity Assay to monitor cytotoxicity in HepG2 cells - 40 hour (AID 1224879). Further: nearly all actives have a fitted effect of over 40% in size. The procedure, abridged: as §2
A short description of assay [8]: qHTS RealTime-Glo MT Cell Viability Assay in HEK293 cells - 0 hour (AID 1224880). Further: nearly all actives have a fitted effect of over 45% in size. The procedure, abridged: (§3)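 HEK293 + NanoLuc + prosubstrate, 600 cells/well; 5 h, 37 C/5% CO2; compound 23 nL in DMSO by pintool; 37 C; luminescence read at 0, 8, 16, 24, 32 and 40 h time points.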
The nature of assay [9]: A CellTox Green Cytotoxicity Assay to monitor cytotoxicity in HEK293 cells - 24 hour (AID 1224875). Further: nearly all actives have a fitted effect of over 45% in size. The procedure, abridged:
as §1

A short description of assay [10]: qHTS RealTime-Glo MT Cell Viability Assay in HEK293 cells - 40 hour (AID 1224874). Further: nearly all actives have a fitted effect of over 50% in size. Particulars: RealTime-Glo luminescence; max response: stronger effect = lower value. Summed up: as §3

Each structure is given as a SMILES string. “And” between values parts separate entries of the source, which are not always exact repeats. Identical values can stand only once. Records with an inconclusive call do not appear. More than one record can exist for a structure, and the calls need not agree. The source made the active and inactive calls. The call rests on the fitted dose curve; in most records, active means well fitted curve in the direction sought with a large enough effect in the repeat runs; inconclusive means weak or mixed curves; inactive means no such curve, though single readings can be large; an effect the other way counts as inactive or inconclusive.
On the % scale 0 is the no-effect control and ±100 the full control effect; potency means the concentration at half of the fitted maximal effect.

As for `O=NN(c1ccccc1)c1ccccc1`, the Potency entry in assay [1], in assay [2], in [3], in [4], in [5] and in assay [6] was “inactive” throughout. Moreover, the Potency entry in assay [7] and in [8] was “inactive” throughout.
As to `CC(C)Nc1nc(Cl)nc(NC(C)C)n1`, the Potency result in [1], in assay [2], in assay [3], in [9], in assay [4] and in assay [5] was “inactive” throughout. In addition, the Potency entry in assay [6], in assay [7] and in [8] was “inactive” each time.
For the compound `CCNc1nc(Cl)nc(NC(C)(C)C#N)n1`, the Potency entry in assay [1], in assay [2], in [3], in [4], in [5] and in assay [6] was “inactive” in each case. The Potency result in [7] and in assay [8] was “inactive” each time.
For `N#Cc1c(Cl)c(Cl)c(Cl)c(C#N)c1Cl`, the Potency was 6.79 µM (active) and 5.49 µM (active) in assay [1]; 3.4 µM (active) and 1.55 µM (active) in [2]; 42.8 µM (active) and 11 µM (active) in [3]; 12.1 µM (active) and 9.77 µM (active) in assay [9]; 24.1 µM (active) and 6.92 µM (active) in assay [4]; 19.1 µM (active) and 3.89 µM (active) in [5]. For the same compound, the Potency in assay [6] is 24.1 µM (active) and 3.09 µM (active); in assay [7], 19.1 µM (active) and 2.45 µM (active). Also, the Potency result in assay [8] is “inactive”.
With `N#CCCCCC#N`, the Potency result in assay [1], in assay [2], in assay [3], in assay [4], in [5] and in assay [6] was “inactive” throughout. The Potency entry in assay [7] and in [8] was “inactive” each time.
`CCCCOC(=O)COC(=O)c1ccccc1C(=O)OCCCC`: the Potency result in assay [1], in [2], in assay [3], in [9], in assay [4] and in assay [5] was “inactive” throughout. Further, the Potency entry in assay [6], in [7] and in assay [8] was “inactive” throughout.
For the compound `O=NN1CCOCC1`, the Potency entry in assay [1], in assay [3], in assay [9], in assay [4], in [5] and in [6] was “inactive” in each case. Besides, the Potency entry in [7] and in assay [8] was “inactive” each time. For the same compound, the Potency result in assay [2] was “inactive and 3.47 µM (active)”.
`CC(O)CN(CC(C)O)CC(C)O` (stereo not drawn): the Potency entry in assay [1], in assay [2], in [3], in assay [9], in [4] and in [5] was “inactive” each time. Besides, the Potency result in [6], in assay [7] and in assay [8] was “inactive” in each case.
For the compound `C=C(C)C#N`, the Potency entry in assay [1], in assay [3], in assay [9], in assay [4], in assay [5] and in assay [6] was “inactive” each time. For the same compound, the Potency result in assay [7] and in assay [8] was “inactive” in each case. Further, the Potency result in assay [2] was “inactive and 21.9 µM (active)”.
Take `O=C(O)CF`: the Potency entry in assay [1], in assay [2], in [3], in assay [9], in assay [4] and in assay [5] was “inactive” throughout. Besides, the Potency entry in assay [6] was “inactive and 19.5 µM (active)”; in assay [7] it was “inactive and 19.5 µM (active)”.
Take `CC(C)=CC1C(C(=O)OCc2cccc(Oc3ccccc3)c2)C1(C)C` (stereo not drawn): the Potency entry in [1], in assay [2], in assay [3], in assay [4], in assay [5] and in assay [6] was “inactive” in each case. In assay [7], the Potency result is “inactive”.
Turning to `Cc1ccc(N=CN(C)C=Nc2ccc(C)cc2C)c(C)c1`, the Potency result in assay [1], in assay [3], in assay [4] and in assay [5] was “inactive” throughout. The Potency is 43.8 µM (active) and 38.9 µM (active) and inactive in assay [2]; 43.6 µM (active) and inactive in [6]; 43.6 µM (active) and inactive in assay [7].
`O=C1Nc2ccc(Cl)cc2C(c2ccccc2)=NC1O` (stereo not drawn): the Potency result in [1], in assay [3], in assay [4], in assay [5], in assay [6] and in assay [7] was “inactive” throughout. Further, in assay [8], the Potency entry is “inactive”. In [10], the max response is -19.7% (inactive).
Turning to `COP(=S)(OC)SCn1nnc2ccccc2c1=O`, the Potency result in [1], in assay [3], in [9], in [4], in assay [5] and in assay [6] was “inactive” in each case. In addition, the Potency result in assay [7] and in assay [8] was “inactive” throughout. In [10], the Potency was 48 µM (active).
Turning to `O=[N+]([O-])c1ccc(Nc2ccccc2)cc1`, the Potency result in [1], in assay [3], in [9], in [4], in assay [5] and in assay [6] was “inactive” in each case. The Potency entry in assay [7] was “inactive”. Besides, in assay [2], the Potency was 27.8 µM (active).
Regarding `O=C1C(Cl)=C(Cl)C(=O)c2ccccc21`, the Potency in assay [1] was 3.9 µM (active) and 4.9 µM (active); in [2], 6.19 µM (active) and 9.77 µM (active); in assay [3] it was 21.9 µM (active) and 6.92 µM (active); in assay [9] it was 3.9 µM (active) and 6.92 µM (active); in assay [4] it was 12.3 µM (active) and 4.9 µM (active); in [5] it was 31 µM (active) and 12.3 µM (active). For the same compound, the Potency in assay [6] was 12.3 µM (active) and 3.89 µM (active); in [7], 17.4 µM (active) and 4.36 µM (active); in assay [8] it was 5.51 µM (active).
On to `O=[N+]([O-])c1ccc(Cl)c([N+](=O)[O-])c1`, for which the Potency was 14 µM (active) and 19.5 µM (active) in [1]; 11.1 µM (active) and 12.3 µM (active) in [2]; 24.9 µM (active) and 15.5 µM (active) in assay [3]; 39.5 µM (active) in [9]; 39.5 µM (active) and 54.9 µM (active) in [4]; 35.2 µM (active) and 17.4 µM (active) in assay [5]. Besides, the Potency is 35.2 µM (active) and 49 µM (active) in assay [6]; 39.5 µM (active) and 24.5 µM (active) in assay [7]. Also, in assay [8], the Potency entry was “inactive”.
On to `OC(c1ccc(Cl)cc1)(c1cncnc1)c1ccccc1Cl` (stereo not drawn), for which the Potency in [1] is 19.8 µM (active) and inactive; in assay [2], 11.2 µM (active); in assay [4] it was 49.8 µM (active) and inactive; in assay [5], 17.7 µM (active) and inactive; in assay [6] it was 25 µM (active) and inactive; in [7], 17.7 µM (active) and inactive. Also, the Potency entry in assay [8] was “inactive”.
Turning to `Clc1cccc(C(Cl)(Cl)Cl)n1`, the Potency entry in assay [2], in assay [3], in assay [9], in [5] and in [8] was “inactive” throughout.
As to `O=C1CCCO1`, the Potency entry in [1], in [2], in [3], in assay [4], in assay [5] and in assay [6] was “inactive” throughout. Besides, the Potency entry in assay [7] and in assay [8] was “inactive” throughout.
